# From PubChem BioAssay (NCATS)
# Results filed as inconclusive are left out. Where a call stands in place of a potency, no number is given. The source made the active and inactive calls. Calls follow the shape of the dose curve; as a rule, active = well fitted curve in the direction sought with a large enough effect; inconclusive = small, poorly fitted or top-dose-only effect, or another doubt; inactive = no such curve, though single readings can be large; an effect the other way counts as inactive or inconclusive.
# System: not listed separately
# Assay: Cell Viability - LYMP2-001 (AID 921);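 also: cells exposed to compound for 24 h at 37 °C; nearly all actives have a fitted effect of over 70% in size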; also: potency is read from the fitted curve at half-maximal effect
# Details: LYMP2-001 lymphoblastoid cell viability; series mostly up to 92.2 µM
# Procedure, shortened: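 A lymphoblastoid cell line of human origin was treated with library compounds across a concentration series for 24 hours, and viable cell number was estimated from ATP-driven luciferase light output. Hill modeling gave AC50.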
row,SMILES,Potency
1,Oc1ccccc1-c1ccccc1,inactive
2,CNCC(O)c1ccc(O)cc1 (stereo not given),inactive
3,CCOP(=S)(OCC)Oc1cc(C)nc(C(C)C)n1,inactive
4,c1ccc2c(c1)Nc1ccccc1S2,inactive
5,N[C@@H](Cc1ccc(N(CCCl)CCCl)cc1)C(=O)O,39.8 µM (active)
6,Oc1ccc(Cl)cc1Cc1ccccc1,inactive
7,OCCOc1ccccc1,inactive

# Biological target: Muscarinic acetylcholine receptor M1 (Rattus norvegicus) (UniProt P08482)
# Sequence (P08482 whole entry, looked up): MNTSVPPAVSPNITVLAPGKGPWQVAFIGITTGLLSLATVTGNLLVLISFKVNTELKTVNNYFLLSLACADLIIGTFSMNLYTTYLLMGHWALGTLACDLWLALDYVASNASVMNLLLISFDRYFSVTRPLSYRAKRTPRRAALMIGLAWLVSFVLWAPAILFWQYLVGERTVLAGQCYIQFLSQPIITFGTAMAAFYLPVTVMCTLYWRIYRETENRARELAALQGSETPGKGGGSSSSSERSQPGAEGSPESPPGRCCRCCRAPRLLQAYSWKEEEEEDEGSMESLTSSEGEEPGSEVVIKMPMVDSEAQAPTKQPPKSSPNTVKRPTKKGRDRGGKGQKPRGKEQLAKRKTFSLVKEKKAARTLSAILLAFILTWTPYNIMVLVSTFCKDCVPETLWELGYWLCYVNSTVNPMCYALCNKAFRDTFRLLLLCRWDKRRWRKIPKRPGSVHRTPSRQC
# Assay: qHTS Assay for Antagonists of Acetylcholine Muscarinic M1 Receptor: Kinetic Measurement of Intracellular Calcium Response (AID 943); also: nearly all actives have a fitted effect of over 75% in size; also: potency is read from the fitted curve at half-maximal effect
# Details: M1-expressing cells, kinetic intracellular calcium fluorescence; series mostly up to 35.3 µM
# Procedure, shortened: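 Intracellular calcium flux, recorded with Fluo-4 in a kinetic plate reader, served as signal; the response to carbachol at EC80 (100 nM final) was taken as maximal over minimal fluorescence after a 10 min compound pre-incubation in rat M1-CHO cells.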
row,SMILES,Potency
1,CCn1cc(C(=O)O)c(=O)c2ccc(C)nc21,inactive
2,Cc1ccc(S(=O)(=O)N[C@@H](CCCCN)C(=O)CCl)cc1,inactive
3,O=c1c(O)c(-c2ccc(O)c(O)c2)oc2cc(O)cc(O)c12,inactive
4,CCCN1CCC[C@@H]2Cc3[nH]ncc3C[C@H]21,inactive
5,Fc1ccc(C(OCCN2CCN(CCCc3ccccc3)CC2)c2ccc(F)cc2)cc1,1.58 µM (active)

# Biological target: Muscarinic acetylcholine receptor M1 (Rattus norvegicus) (UniProt P08482)
# Assay: qHTS Assay for Antagonists of Acetylcholine Muscarinic M1 Receptor: Measurement of IP-One Response (AID 944); also: nearly all actives have a fitted effect of over 75% in size; also: potency is read from the fitted curve at half-maximal effect
# Details: CHO-M1 cells, IP-One HTRF, antagonist mode; series mostly up to 46.1 µM
# Procedure, shortened: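 Steps: plate transfected CHO-M1 cells overnight; add test compound, 10 min; add carbachol (200 nM, EC80) in stimulation buffer with LiCl; incubate 30 min; add labelled IP1 tracer and anti-IP1 antibody in lysis buffer; read HTRF after 10 min.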
row,SMILES,Potency
1,CCn1cc(C(=O)O)c(=O)c2ccc(C)nc21,inactive
2,c1ccc(C2CC2)c(OCC2=NCCN2)c1,10 µM (active)
3,CNCC(O)c1ccc(O)cc1 (stereo not given),inactive
4,Cc1nc2n(c(=O)c1CCN1CCC(c3noc4cc(F)ccc34)CC1)CCCC2,12.6 µM (active)
5,N[C@@H]1C[C@H]1c1ccccc1,inactive
6,CN1C[C@H](CNC(=O)OCc2ccccc2)C[C@@H]2c3cccc4c3c(cn4C)C[C@H]21,15.8 µM (active)
7,CCCN1CCC[C@@H]2Cc3[nH]ncc3C[C@H]21,inactive
8,CCCN1CCC[C@@H]2Cc3nc(N)ncc3C[C@H]21,inactive
9,Fc1ccc(C(OCCN2CCN(CCCc3ccccc3)CC2)c2ccc(F)cc2)cc1,7.94 µM (active)

# Biological target: Pyruvate kinase (Leishmania mexicana) (UniProt Q27686)
# Sequence (Q27686 2-499 E452W): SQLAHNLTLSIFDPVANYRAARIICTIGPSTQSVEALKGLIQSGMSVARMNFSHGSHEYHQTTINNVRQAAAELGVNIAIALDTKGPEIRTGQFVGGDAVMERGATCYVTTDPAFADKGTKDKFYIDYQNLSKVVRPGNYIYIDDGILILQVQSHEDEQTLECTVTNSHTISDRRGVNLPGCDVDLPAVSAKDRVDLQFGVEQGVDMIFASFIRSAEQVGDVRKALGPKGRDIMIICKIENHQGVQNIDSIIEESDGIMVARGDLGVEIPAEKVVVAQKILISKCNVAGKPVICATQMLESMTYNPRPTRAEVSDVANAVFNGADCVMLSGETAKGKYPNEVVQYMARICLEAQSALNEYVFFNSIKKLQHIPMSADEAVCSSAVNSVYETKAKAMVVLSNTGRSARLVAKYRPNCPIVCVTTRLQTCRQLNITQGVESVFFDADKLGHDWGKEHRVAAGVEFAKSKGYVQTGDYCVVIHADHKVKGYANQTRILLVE
# Assay: qHTS Validation Assay for Inhibitors of Leishmania Mexicana Pyruvate Kinase (AID 945)
# Details: purified L. mexicana pyruvate kinase, enzyme activity, E451W mutant enzyme; series mostly up to 57.5 µM
# Procedure, shortened: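 qHTS eight-point titrations against 0.2 nM LmPYK (E451W) in imidazole buffer pH 7.2 with 0.5 mM PEP, 0.1 mM ADP; 1 h, room temperature. Readout: PKLight luminescence, normalized to neutral DMSO wells.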
row,SMILES,outcome
1,N#CC(C#N)=Cc1ccc(O)c(O)c1,inactive
2,Clc1cccc(N2CCNCC2)c1,inactive
3,CCn1cc(C(=O)O)c(=O)c2ccc(C)nc21,inactive
4,c1ccc(C2CC2)c(OCC2=NCCN2)c1,inactive
5,CNCC(O)c1ccc(O)cc1 (stereo not given),inactive
6,Cc1ccc(S(=O)(=O)N[C@@H](CCCCN)C(=O)CCl)cc1,inactive
7,CC(=O)[C@H]1CC[C@H]2[C@@H]3CC[C@H]4C[C@H](O)CC[C@]4(C)[C@H]3C(=O)C[C@]12C,inactive
8,N[C@@H]1C[C@H]1c1ccccc1,inactive
9,CN1C[C@H](CNC(=O)OCc2ccccc2)C[C@@H]2c3cccc4c3c(cn4C)C[C@H]21,inactive
10,CCCN1CCC[C@@H]2Cc3[nH]ncc3C[C@H]21,inactive
11,NCC1(CC(=O)O)CCCCC1,inactive
12,NCC(CC(=O)O)c1ccc(Cl)cc1 (stereo not given),inactive
13,CCCN1CCC[C@@H]2Cc3nc(N)ncc3C[C@H]21,inactive
14,Fc1ccc(C(OCCN2CCN(CCCc3ccccc3)CC2)c2ccc(F)cc2)cc1,inactive

# System: not listed separately
# Assay: MultiTox-Fluor Cytotoxicity Assay - LYMP1-001 - Dead Cells (AID 946);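 also: cells exposed to compound for 16 h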; also: potency is read from the fitted curve at half-maximal effect
# Details: LYMP1-001 lymphoblastoid cells, dead-cell protease fluorescence; series mostly up to 92.2 µM
# Procedure, shortened: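 In this qHTS, 15 uM tetraoctylammonium bromide defined 100% and DMSO defined basal activity. Lymphoblastoid cells (LYMP1-001, 2500 per well) received compound for 16 hr at 37 C before a fluorogenic dead-cell substrate readout at 485/520 nm.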
row,SMILES,Potency
1,Oc1ccccc1-c1ccccc1,inactive
2,CNCC(O)c1ccc(O)cc1 (stereo not given),inactive
3,CCOP(=S)(OCC)Oc1cc(C)nc(C(C)C)n1,inactive
4,c1ccc2c(c1)Nc1ccccc1S2,inactive
5,C[C@]12C/C(=C/O)C(=O)C[C@@H]1CC[C@@H]1[C@@H]2CC[C@@]2(C)[C@H]1CC[C@]2(C)O,50.1 µM (active)
6,Oc1ccc(Cl)cc1Cc1ccccc1,inactive
7,OCCOc1ccccc1,inactive
8,CC(=O)Oc1ccccc1C(=O)Nc1ncc([N+](=O)[O-])s1,39.8 µM (active)

# System: not listed separately
# Assay: MultiTox-Fluor Cytotoxicity Assay - LYMP1-001 - Live Cells (AID 947)
# Details: LYMP1-001 lymphoblastoid cells, live-cell protease fluorescence viability; series mostly up to 92.2 µM
row,SMILES,outcome
1,Oc1ccccc1-c1ccccc1,inactive
2,CNCC(O)c1ccc(O)cc1 (stereo not given),inactive
3,CCOP(=S)(OCC)Oc1cc(C)nc(C(C)C)n1,inactive
4,c1ccc2c(c1)Nc1ccccc1S2,inactive
5,N[C@@H](Cc1ccc(N(CCCl)CCCl)cc1)C(=O)O,inactive
6,Oc1ccc(Cl)cc1Cc1ccccc1,inactive
7,OCCOc1ccccc1,inactive
